The values below come from PubChem BioAssay (NCATS).

A short description of assay [1]: Cell Viability - Jurkat (AID 426;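 active = dose-dependent loss of cell ATP signal giving a full or clear fitted curve, ranked by lower potency value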;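 also: potency is read from the fitted curve at half-maximal effect; cells exposed to compound for 40 hours at 37 °C before ATP read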). The note with it: qHTS. Put shortly: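 Seed 5000 Jurkat E6-1 cells/well; add compound; incubate 40 hr at 37 °C; add CellTiter-Glo; wait 20 min at room temperature; read luminescence. Fit concentration-response with Hill equation for AC50.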
A general note: qHTS replaces the single test concentration by a dilution series.

Assay [2] in a line: Cell Viability - Hek293 (AID 427;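 active = compounds whose dose-response curve shows a full or clear partial loss of cell viability, called from curve shape rather than a numeric limit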;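 also: potency is read from the fitted curve at half-maximal effect; cells exposed to compound for 40 hours at 37 °C before reading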). To be noted: qHTS. The essentials: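 Luminescent ATP content (CellTiter-Glo, 20 min at room temperature) was measured after a 40 hr, 37 °C compound exposure of HEK293 cells. AC50 values came from Hill-equation fits of qHTS concentration-response data normalized to DMSO and 100 uM tamoxifen.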
Assay [3] can be described thus: Cell Viability - H-4-II-E (AID 543).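 Also: cells exposed to compound for 40 hours; nearly all actives have a fitted effect of over 35% in size.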 Also: potency is read from the fitted curve at half-maximal effect. The note with it: H-4-II-E rat hepatoma viability; series mostly up to 92.2 µM. The essentials: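 Here, cytotoxicity is measured in the rat hepatoma line H-4-II-E as loss of intracellular ATP after 40 hr compound treatment, detected by luciferase luminescence.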
The nature of assay [4]: MultiTox-Fluor Cytotoxicity Assay - LYMP1-001 - Live Cells (AID 947).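 Also: 0% = DMSO only and full inhibition = tetraoctylammonium bromide control.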 To be noted: LYMP1-001 lymphoblastoid cells, live-cell protease fluorescence viability; series mostly up to 92.2 µM.
Assay [5] in a line: Cell Viability - LYMP2-004 (AID 966).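 Also: plate controls were DMSO only for no effect and tetraoctylammonium bromide control for full effect; nearly all actives have a fitted effect of over 65% in size.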 To be noted: LYMP2-004 lymphoblastoid cell viability, qHTS; series mostly up to 92.2 µM. The essentials:
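Acute toxicity is scored as a concentration-dependent drop in intracellular ATP, quantified by luciferase luminescence, in human lymphoblastoid cells exposed to compound for 24 hr. AC50 derives from Hill-equation modelling.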

Assay [6] addresses Estrogen receptor (Homo sapiens) (UniProt P03372). Nature of the assay: qHTS assay for small molecule antagonists of estrogen receptor alpha signaling (AID 588513; active = well fitted curve in the direction sought with a large enough effect in the signal ratio, with a control signal flat, not every such curve was filed as active; the % refers to the signal ratio; also: % is scaled to controls: 0 for no effect and ±100 for the full control effect). To be noted: ER-alpha-UAS-bla HEK293, beta-lactamase ratio, antagonist mode; series mostly up to 76.9 µM. Put shortly: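 ER-alpha-UAS-bla GripTite HEK 293 cells in medium with 2% charcoal/dextran-treated FBS were preincubated 4 h at 37 C, dosed with compound (1:2 titration), stimulated with 0.5nM 17-beta-estradiol for 18 h, then read by CCF4 beta-lactamase fluorescence.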

Assay [7] has the same target. The assay is described as follows: qHTS assay for small molecule agonists of estrogen receptor alpha signaling (AID 588514; calls by dose curve;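 also: 0% = vehicle only and 100% = reference agonist; nearly all actives have a fitted effect of over 70% in size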). The note with it: ER-alpha-UAS-bla HEK293, beta-lactamase ratio, 18 h; series mostly up to 76.8 µM. Put shortly:
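Reporter-gene assay. […] controls beta-lactamase in HEK 293 GripTite cells; after 18 hrs with compound, CCF4 substrate is added for 2 hrs and fluorescence is read.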

The target of assay [8] is Glucocorticoid receptor (Homo sapiens) (UniProt P04150). The assay is described as follows: qHTS assay for small molecule agonists of glucocorticoid receptor signaling (AID 588532; active = well fitted curve in the direction sought with a large enough effect in the signal ratio, with a control signal flat; the % refers to the signal ratio;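 also: 100% = dexamethasone at 0.1 µM and 0% = DMSO only wells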). The note with it: HeLa MMTV-bla, beta-lactamase ratio, agonist, 18 h; stronger effect = higher value; percent of dexamethasone control, DMSO zero. Put shortly:
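MMTV-bla HeLa beta-lactamase reporter cells in 1% charcoal/dextran FBS medium, compounds up to 92 uM for 18 h at 37 C, CCF4 readout; normalized to 0.1 uM dexamethasone (100%), EC50 and efficacy from Hill fits.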

For assay [9] the target is unchanged. Nature of the assay: qHTS assay for small molecule antagonists of glucocorticoid receptor signaling (AID 588533; active = well fitted inhibition curve with a large enough effect in the signal ratio, with a control signal flat, not every such curve was filed as active; the % refers to the signal ratio;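 also: cells stimulated with 2 nM dexamethasone as agonist; % is scaled to controls: 0 for no effect and ±100 for the full control effect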). To be noted: HeLa MMTV-bla, GRE beta-lactamase ratio, antagonist mode, 18 h; series mostly up to 76.8 µM. The essentials: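 Antagonist-mode qHTS: compound titrations added to GRE-bla HeLa cells, then dexamethasone 2 nM final; 18 h, 37 C. CCF4 FRET fluorescence normalized to dexamethasone and DMSO; IC50 from Hill fit.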

Assay [10] can be described thus: qHTS assay for small molecule antagonists of peroxisome proliferator-activated receptor delta signaling (AID 588535; active = well fitted inhibition curve with a large enough effect in the signal ratio, with a control signal flat, not every such curve was filed as active; the % refers to the signal ratio;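 as to max response: cells co-treated with a PPAR-delta agonist as stimulator during compound exposure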). To be noted: HEK293T PPARd-UAS-bla, beta-lactamase FRET ratio, 18 h; 460 nm channel. Put shortly:
(§1)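 Cells were seeded at 4000 per well in assay medium containing 2% charcoal/dextran FBS and held 5 hrs at 37 C. Compounds were then added for 18 hrs. CCF4 substrate was applied for 2 hrs at room temperature before fluorescence reading.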

Assay [11] addresses Peroxisome proliferator-activated receptor delta (Homo sapiens) (UniProt Q03181). The assay is described as above. To be noted: HEK293T PPARd-UAS-bla, beta-lactamase FRET ratio, 18 h; series mostly up to 76.7 µM. The essentials:
as §1

The target in assay [12] is Peroxisome proliferator-activated receptor gamma (Homo sapiens) (UniProt P37231). The assay is described as follows: qHTS assay for small molecule agonists of peroxisome proliferator-activated receptor gamma signaling (AID 588536; active = well fitted curve in the direction sought with a large enough effect in the signal ratio, with a control signal flat, not every such curve was filed as active; the % refers to the signal ratio;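 also: 0% = DMSO basal wells and 100% = rosiglitazone at 2 µM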). The note with it: HEK293 PPARg-UAS-bla, beta-lactamase ratio, 16 h, percent of rosiglitazone response, DMSO as zero; series mostly up to 76.7 µM. Put shortly: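 Ratiometric blue/green fluorescence (405 nm excitation; 460 and 530 nm emission) from CCF4-loaded HEK293 reporter cells serves as signal. Exposure to test compounds lasts 16 h at 37 C in medium containing 1% charcoal/dextran-treated serum.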
Sequence of Peroxisome proliferator-activated receptor gamma (Homo sapiens) (P37231 whole entry, looked up): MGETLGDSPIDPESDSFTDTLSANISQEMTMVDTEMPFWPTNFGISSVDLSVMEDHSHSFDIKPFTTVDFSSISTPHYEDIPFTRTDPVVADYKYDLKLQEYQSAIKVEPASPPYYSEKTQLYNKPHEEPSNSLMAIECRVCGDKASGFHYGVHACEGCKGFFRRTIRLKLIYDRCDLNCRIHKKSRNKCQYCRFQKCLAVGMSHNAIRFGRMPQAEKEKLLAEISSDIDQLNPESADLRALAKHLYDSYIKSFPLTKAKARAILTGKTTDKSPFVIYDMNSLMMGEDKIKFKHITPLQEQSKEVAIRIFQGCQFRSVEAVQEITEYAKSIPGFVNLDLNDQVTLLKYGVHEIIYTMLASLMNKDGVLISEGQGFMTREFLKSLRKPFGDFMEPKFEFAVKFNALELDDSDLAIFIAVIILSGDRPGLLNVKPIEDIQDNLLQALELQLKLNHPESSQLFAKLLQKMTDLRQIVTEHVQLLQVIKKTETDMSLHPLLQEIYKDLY

The target is the same in assay [13]. The assay is described as follows: qHTS assay for small molecule antagonists of peroxisome proliferator-activated receptor gamma signaling (AID 588537; active = well fitted inhibition curve with a large enough effect in the signal ratio, with a control signal flat, not every such curve was filed as active; the % refers to the signal ratio;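 also: reporter cells co-stimulated with 50 nM rosiglitazone agonist during compound treatment; % of control where 0% means no effect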). The note with it: HEK293 PPARg-UAS-bla, beta-lactamase ratio, antagonist mode; series mostly up to 76.8 µM. The essentials: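 Step one: plate 3000 HEK293 UAS-bla cells per well in medium with 1% stripped serum and hold 6-6.5 h at 37 C. Step two: add compound and 50 nM agonist for 16 h. Step three: CCF4 loading, fluorescence read.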

The target of assay [14] is Retinoic acid receptor RXR-alpha (Homo sapiens) (UniProt P19793). The assay is described as follows: qHTS assay for small molecule agonists of retinoid X receptor alpha signaling (AID 588544; calls by dose curve;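 also: 0% = DMSO basal wells and 100% = reference agonist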). The note with it: HEK293T RXRa-UAS-bla, beta-lactamase reporter, 18 h; series mostly up to 76.7 µM.
Sequence of Retinoic acid receptor RXR-alpha (Homo sapiens) (P19793 whole entry, looked up): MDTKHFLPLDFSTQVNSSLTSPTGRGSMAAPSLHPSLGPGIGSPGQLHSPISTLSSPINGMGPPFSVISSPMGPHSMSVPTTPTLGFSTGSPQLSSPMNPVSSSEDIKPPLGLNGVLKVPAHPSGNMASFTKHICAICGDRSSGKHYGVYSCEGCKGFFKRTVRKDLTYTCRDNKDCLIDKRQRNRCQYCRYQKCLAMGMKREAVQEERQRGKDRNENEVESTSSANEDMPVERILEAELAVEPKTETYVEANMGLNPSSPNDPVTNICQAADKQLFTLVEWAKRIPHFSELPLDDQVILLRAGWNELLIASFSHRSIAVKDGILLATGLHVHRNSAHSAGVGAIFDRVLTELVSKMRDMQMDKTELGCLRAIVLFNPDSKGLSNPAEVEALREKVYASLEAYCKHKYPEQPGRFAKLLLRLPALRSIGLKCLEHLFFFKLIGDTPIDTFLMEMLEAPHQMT
Assay [15] in a line: qHTS assay for environmental chemicals that activate the Aryl hydrocarbon Receptor (AhR) signaling pathway (AID 651777). Also: % of control where 0% means no effect; nearly all actives have a fitted effect of over 15% in size. The note with it: 1A2-DRE human hepatoma cells, luciferase, 24 h; activation: stronger effect = higher value. Put shortly:
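Concentration–response screening used 1,200 1A2-DRE cells per well, 24 hr compound exposure (37 C, 5% CO2), and One-Glo luminescence as the AhR-driven CYP1A2 reporter signal.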

Assay [16] is described as follows: Cell Viability - NIH 3T3 (AID 541).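 Also: cells exposed to compound for 40 hours; plate controls were DMSO alone for no effect and tamoxifen positive control for full effect; nearly all actives have a fitted effect of over 25% in size.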 To be noted: NIH 3T3 cell viability, qHTS; activity change, negative = cytotoxicity: at 92.2 µM (top of the series). Put shortly:
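AC50 values reflect concentration-dependent loss of intracellular ATP in NIH 3T3 cells after 40 hr treatment in complete culture medium, quantified by luciferase-based luminescence.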

The nature of assay [17]: qHTS assay for small molecule agonists of the antioxidant response element (ARE) signaling pathway measured by Nrf2-dependant transcriptional activity (AID 720636; active = well fitted curve in the direction sought with a large enough effect in the repeat runs; an effect the other way counts as inactive or inconclusive;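 also: HepG2 cells with an ARE-driven luciferase reporter; % of control where 0% means no effect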). The note with it: ARE-luc HepG2, Nrf2 luciferase reporter, 16 h; series mostly up to 92.4 µM. Put shortly:
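Attachment 6 hr at 37 C, then compound versus DMSO vehicle for 16 hr in ARE-luc HepG2 cells (1% dialyzed FBS); luminescence recorded 30 min after ONE-Glo addition at room temperature.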

Assay [18] in a line: qHTS assay for small molecule agonists of the antioxidant response element (ARE) signaling pathway (AID 651741; active = well fitted activation curve with a large enough effect in the signal ratio; the % refers to the signal ratio; also: potency is read from the fitted curve at half-maximal effect; as to activation: % of control where 0% means no effect). To be noted: HepG2 ARE-bla reporter, beta-lactamase FRET ratio, 16 h; series mostly up to 96 µM. Put shortly:
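HepG2 ARE-bla cells plated at 2,000 cells/well and incubated 5 h at 37 C/5% CO2 received 23 nL compound in DMSO. After 16 h at 37 C, LiveBLAzer B/G FRET substrate was applied for 2 h at room temperature and fluorescence read.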

Assay [19] in a line: qHTS assay for small molecule disruptors of the mitochondrial membrane potential - 5 hr assay (AID 651755; calls by dose curve; also: nearly all actives have a fitted effect of over 40% in size; also: potency is read from the fitted curve at half-maximal effect). To be noted: JC-1-type ratio dye; series mostly up to 92.2 µM. The essentials: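 HepG2 cells (2,000/well), attached overnight, exposed to compound 5 hr at 37C, then Mito-MPS dye 30 min. Fluorescence read for monomers (490/535 nm) and aggregates (540/590 nm).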
Assay [20] can be described thus: Cell Viability - BJ (AID 421; calls by dose curve;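 also: potency is read from the fitted curve at half-maximal effect; cells exposed to compound for 40 hours at 37 °C before readout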). To be noted: BJ fibroblast viability, qHTS. The essentials: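 Cytotoxicity as drop in intracellular ATP (CellTiter-Glo, 20 min RT) after 40 hr compound exposure of BJ fibroblasts at 37 °C. Titrations scaled between DMSO and 100 uM tamoxifen, Hill-fitted for AC50.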

Several values for one entry are separate records, joined by “and”; a condition that tells them apart may be missing. Identical values can stand only once. Results filed as inconclusive are left out. Activity calls are given as the source filed them. Unless noted, calls follow the shape of the dose curve; as a rule, active = well fitted curve in the direction sought with a large enough effect; inconclusive = small, poorly fitted or top-dose-only effect, or another doubt; inactive = no such curve, though single readings can be large; an effect the other way counts as inactive or inconclusive.

Sequence of Peroxisome proliferator-activated receptor delta (Homo sapiens) (Q03181 whole entry, looked up): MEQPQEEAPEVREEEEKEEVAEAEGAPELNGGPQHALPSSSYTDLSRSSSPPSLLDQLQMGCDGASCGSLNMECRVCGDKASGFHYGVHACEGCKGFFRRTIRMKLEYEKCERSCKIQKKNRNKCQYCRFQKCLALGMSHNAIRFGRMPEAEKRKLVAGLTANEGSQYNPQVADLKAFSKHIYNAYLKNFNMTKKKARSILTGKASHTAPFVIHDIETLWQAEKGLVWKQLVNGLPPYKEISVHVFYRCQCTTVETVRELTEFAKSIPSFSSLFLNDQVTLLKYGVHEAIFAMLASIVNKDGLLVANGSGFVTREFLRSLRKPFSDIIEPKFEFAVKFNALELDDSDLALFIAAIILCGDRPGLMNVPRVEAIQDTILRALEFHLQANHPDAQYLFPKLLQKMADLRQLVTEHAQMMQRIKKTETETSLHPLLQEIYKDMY
Sequence of Glucocorticoid receptor (Homo sapiens) (P04150 whole entry, looked up): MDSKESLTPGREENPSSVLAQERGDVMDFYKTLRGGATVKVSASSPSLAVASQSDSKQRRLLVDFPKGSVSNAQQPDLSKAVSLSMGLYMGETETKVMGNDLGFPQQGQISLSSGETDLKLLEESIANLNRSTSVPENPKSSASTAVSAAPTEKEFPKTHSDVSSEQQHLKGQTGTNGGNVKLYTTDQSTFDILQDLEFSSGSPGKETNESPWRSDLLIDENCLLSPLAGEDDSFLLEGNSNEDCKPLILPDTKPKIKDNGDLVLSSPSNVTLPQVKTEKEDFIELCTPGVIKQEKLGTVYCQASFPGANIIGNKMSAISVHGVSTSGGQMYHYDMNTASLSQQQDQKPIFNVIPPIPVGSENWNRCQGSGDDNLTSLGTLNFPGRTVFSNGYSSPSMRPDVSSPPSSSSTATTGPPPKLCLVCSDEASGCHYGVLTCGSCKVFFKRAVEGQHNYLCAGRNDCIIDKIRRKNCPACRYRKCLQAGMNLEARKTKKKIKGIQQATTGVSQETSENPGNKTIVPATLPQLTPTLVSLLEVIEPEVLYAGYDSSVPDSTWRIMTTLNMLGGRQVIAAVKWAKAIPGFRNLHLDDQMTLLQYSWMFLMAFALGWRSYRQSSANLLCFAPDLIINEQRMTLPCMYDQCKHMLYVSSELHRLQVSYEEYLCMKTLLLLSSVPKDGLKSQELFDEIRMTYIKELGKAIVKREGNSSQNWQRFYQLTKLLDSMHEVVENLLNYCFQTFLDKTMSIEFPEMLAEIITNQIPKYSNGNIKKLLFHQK
Sequence of Estrogen receptor (Homo sapiens) (P03372 whole entry, looked up): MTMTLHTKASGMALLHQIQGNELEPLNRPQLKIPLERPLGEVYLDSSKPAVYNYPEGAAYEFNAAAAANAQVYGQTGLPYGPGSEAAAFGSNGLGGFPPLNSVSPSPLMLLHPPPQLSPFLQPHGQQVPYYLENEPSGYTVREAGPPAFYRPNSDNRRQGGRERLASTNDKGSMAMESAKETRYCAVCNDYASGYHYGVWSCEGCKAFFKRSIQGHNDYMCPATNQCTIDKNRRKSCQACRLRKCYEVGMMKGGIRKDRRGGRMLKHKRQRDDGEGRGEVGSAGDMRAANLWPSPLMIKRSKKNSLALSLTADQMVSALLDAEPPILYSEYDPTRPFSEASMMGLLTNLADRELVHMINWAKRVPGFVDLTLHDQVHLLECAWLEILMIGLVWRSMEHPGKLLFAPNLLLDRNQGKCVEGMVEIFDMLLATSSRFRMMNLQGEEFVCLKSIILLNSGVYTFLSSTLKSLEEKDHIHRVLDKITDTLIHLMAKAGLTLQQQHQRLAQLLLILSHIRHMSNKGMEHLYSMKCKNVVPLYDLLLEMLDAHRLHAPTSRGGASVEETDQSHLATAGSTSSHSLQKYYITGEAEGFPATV

As for `OCCOCCO`, the Potency in assay [1] and in assay [2] was > 92 µM (inactive) in each case. The Potency entry in assay [3], in assay [5], in [6], in [7] and in assay [13] was “inactive” each time. In addition, the result in [4], in assay [9], in [11], in [12] and in assay [14] was inactive. The activation in assay [8] is -0.687% (inactive); in assay [15], -0.842% (inactive). For the same compound, in assay [10], the max response was 5.13%.

As to `CCOS(C)(=O)=O`, the Potency in assay [1] and in [2] was > 92 µM (inactive) throughout. Besides, the Potency result in [16], in assay [3], in assay [5] and in assay [17] was “inactive” throughout. In addition, in [10], the max response was -10.7%. For the same compound, the outcome in assay [11], in assay [12] and in assay [14] was inactive. Also, in assay [15], the activation was 0.384% (inactive).

For `COC(=O)Nc1nc2ccccc2[nH]1`, the Potency in assay [1] was 3.38 µM (active); in [2] it was > 92 µM (inactive); in assay [3], 3.98 µM (active); in [18] it was 61.1 µM (active). Besides, the compound was classed as inactive in assay [4], in assay [11] and in assay [12]. For the same compound, the activation in [8] was -11.7% (inactive); in assay [15], 7.05% (inactive). Besides, the max response in [10] is -45%. In [13], the Potency result was “inactive”.

For the compound `COc1cc(-c2ccc(N)c(OC)c2)ccc1N`, the Potency is > 92 µM (inactive) in assay [1]; > 92 µM (inactive) in assay [2]; 1.06 µM (active) and 2.17 µM (active) in assay [18]. The Potency entry in assay [3], in assay [5], in [13] and in assay [17] was “inactive” throughout. In addition, the max response in [10] is 17.7% and -36%. The result in [11], in assay [12] and in [14] was inactive.

As for `O=C(O)c1cccc(Cl)c1`, the Potency in [1] and in assay [2] was > 92 µM (inactive) each time. In addition, the Potency entry in assay [16], in [3], in assay [5], in [6], in [7] and in assay [18] was “inactive” throughout. The Potency entry in [19] and in assay [17] was “inactive” throughout. Also, the outcome in [4], in assay [11] and in [14] was inactive. For the same compound, the max response in assay [10] is 30.4%. Moreover, the activation in assay [15] was 0.728% (inactive).

Consider `Clc1ccc(C(Cl)(Cl)Cl)c(Cl)c1`, for which the Potency in assay [1] and in [2] was > 92 µM (inactive) in each case. The Potency entry in assay [16], in assay [3], in assay [5], in [13], in [18] and in [19] was “inactive” each time. Further, in assay [17], the Potency entry was “inactive”. Also, the max response in assay [10] came out at 5.85%. Moreover, in assay [11], the outcome was inactive. Besides, the activation in assay [15] was -1.61% (inactive).

For the compound `CCOP(=S)(OCC)SCCSCC`, the Potency in [1] and in [2] was > 92 µM (inactive) each time. The Potency entry in assay [16], in assay [5], in assay [13], in [18], in assay [19] and in assay [17] was “inactive” each time. For the same compound, the result in assay [4], in assay [9], in [11], in assay [12] and in assay [14] was inactive. Moreover, the activation in [8] is 13.6% (inactive); in assay [15], 1.01% (inactive) and -2.18% (inactive). Moreover, the max response in [10] was -12.4% and 3.79%.

`Cc1ccc(OP(=O)(Oc2ccc(C)cc2)Oc2ccc(C)cc2)cc1`: the Potency was > 92 µM (inactive) in assay [20], > 92 µM (inactive) in [2] and 13.3 µM (active) in assay [19]. Further, the Potency result in [16], in [3], in assay [5] and in assay [13] was “inactive” in each case. Also, the call in [4], in assay [9], in assay [11] and in [14] was inactive. The activation in [8] is -0.0057% (inactive) and -10.3% (inactive); in assay [15] it was 5.07% (inactive) and 5.6% (inactive). Moreover, the max response in assay [10] was 2.39% and -12%.
